Test results as given in PubChem BioAssay AID1159580 (chemical genetic matrix, 2015).
Screen size: about 5,500 compounds; about 2,000 (36%) were called active. Roughly 18% stayed inconclusive and do not appear here. No stated cut-off is given here; in the data, active means normalized growth mostly below about 0.91 (no sharp cut-off); inconclusive means no clear call, values can overlap the other calls; inactive means mostly above about 0.92. The list shows a part of the results.

Test: chemical genetic growth profiling, strain panel (AID 1159580);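 further: tested at 20 µM; growth read once vehicle control cultures reached saturation at 30 °C; 1 = growth at the plate median or of vehicle wells; lower values mean less growth of the strain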
Settings: growth OD
[1] = S. cerevisiae deletion strains, locus YAL013W, strain DEP1, active compounds read low
[2] = S. cerevisiae deletion strains, locus YDR150W, strain NUM1, active compounds read low
[3] = S. cerevisiae deletion strains, locus YGR078C, strain PAC10, active compounds read low
[4] = S. cerevisiae deletion strains, locus YJR075W, strain HOC1, active compounds read low
[5] = S. cerevisiae deletion strains, locus YMR263W, strain SAP30, active compounds read low
[6] = S. cerevisiae deletion strains, locus YNL322C, strain KRE1, active compounds read low
[7] = S. cerevisiae deletion strains, locus YPL055C, strain LGE1, active compounds read low

Measured: normalized growth

CCC(=O)c1c(C)c(C)c(C)c(C)c1C
inactive: [1] 0.985 | S. cerevisiae deletion strains, locus YBR229C, strain ROT2, active compounds read low 0.992 | S. cerevisiae deletion strains, locus YCL061C, strain MRC1, active compounds read low 0.988 | S. cerevisiae deletion strains, locus YDL101C, strain DUN1, active compounds read low 0.99 | S. cerevisiae deletion strains, locus YDL134C, strain PPH21, active compounds read low 0.984 | [2] 1.01 | S. cerevisiae deletion strains, locus YEL061C, strain CIN8, active compounds read low 0.975 | [3] 1 | S. cerevisiae deletion strains, locus YHR030C, strain SLT2, active compounds read low 0.95 | S. cerevisiae deletion strains, locus YHR087W, strain rtc3, active compounds read low 0.959 | S. cerevisiae deletion strains, locus YJL187C, strain SWE1, active compounds read low 0.995 | S. cerevisiae deletion strains, locus YJR043C, strain POL32, active compounds read low 0.983 | [4] 0.948 | S. cerevisiae deletion strains, locus YKL190W, strain CNB1, active compounds read low 0.983 | S. cerevisiae deletion strains, locus YLR039C, strain RIC1, active compounds read low 1.1 | S. cerevisiae deletion strains, locus YLR058C, strain SHM2 (second series), active compounds read low 0.967 | S. cerevisiae deletion strains, locus YLR085C, strain ARP6, active compounds read low 1.01 | S. cerevisiae deletion strains, locus YLR262C, strain YPT6, active compounds read low 1.06 | S. cerevisiae deletion strains, locus YML094W, strain GIM5, active compounds read low 0.977 | S. cerevisiae deletion strains, locus YMR219W, strain ESC1, active compounds read low 0.986 | [5] 0.977 | S. cerevisiae deletion strains, locus YNL153C, strain GIM3, active compounds read low 0.982 | S. cerevisiae deletion strains, locus YNL298W, strain CLA4 (second series), active compounds read low 0.966 | [6] 0.997 | S. cerevisiae deletion strains, locus YNR030W, strain Alg12, active compounds read low 0.954 | S. cerevisiae deletion strains, locus YOL006C, strain TOP1, active compounds read low 1.01 | [7] 0.971 | S. cerevisiae deletion strains, locus YPL241C, strain CIN2, active compounds read low 0.986 | S. cerevisiae deletion strains, locus YPR135W, strain CTF4, active compounds read low 0.976 | S. cerevisiae strains, strain wild type, active compounds read low 0.988

CNC(=O)[C@H]1O[C@@H](n2cnc3c(NCc4ccc(I)cc4)nc(Cl)nc32)[C@H](O)[C@@H]1O
inactive: [1] 0.986 | S. cerevisiae deletion strains, locus YAL040C, strain CLN3, active compounds read low 0.939 | S. cerevisiae deletion strains, locus YCL061C, strain MRC1 (second series), active compounds read low 0.996 | [2] 1 | S. cerevisiae deletion strains, locus YDR363W, strain ESC2, active compounds read low 0.944 | S. cerevisiae deletion strains, locus YER002W, strain NOP16, active compounds read low 0.97 | [3] 0.99 | [4] 0.999 | [5] 0.995 | S. cerevisiae deletion strains, locus YMR307W, strain GAS1, active compounds read low 1 | S. cerevisiae deletion strains, locus YNL128W, strain TEP1, active compounds read low 0.981 | S. cerevisiae deletion strains, locus YNL175C, strain NOP13, active compounds read low 0.962 | S. cerevisiae deletion strains, locus YNL197C, strain WHI3, active compounds read low 0.98 | S. cerevisiae deletion strains, locus YNL224C, strain SQS1, active compounds read low 0.997 | [6] 0.972 | S. cerevisiae deletion strains, locus YOR083W, strain WHI5 (second series), active compounds read low 0.918 | [7] 0.937
